A number with no mark means an inactive call. No rule for the calls is given here.
test system: HIV-1 nucleocapsid protein NCp7 (binding to TG oligonucleotide); assay: HIV Nucleocapsid (AID 346); conditions: HIV-1 NC / fluorescein-TGTGTGTG probe, fluorescence polarization;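 also: potency is for inhibitors that block NC binding and lower polarization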
Summary of the method: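 Fluorescence polarization binding of 100 nM HIV-1 NC to 10 nM fluorescein-labelled TG4xF oligonucleotide. Buffer was Hepes pH 7.5 with 250mM NaCl, 1uM ZnCl2, TCEP and 2-mercaptoethanol. Compounds were incubated 1 hr at room temperature before the read.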
Potency is read from the fitted curve at half-maximal effect.

SMILES | Potency [µM]
FC(F)(F)c1ccccc1-c1cncnc1Nc1ccccc1 | > 20
Cc1nc2cnc(N3CCNCC3)nc2n(CCc2ccccc2)c1=O | > 4
O=S(=O)(c1ccccc1)N1CCC[C@@]2(CCN(Cc3cc(C(F)(F)F)cc(C(F)(F)F)c3)C2)C1 | > 20
COc1ccccc1CN1CC[C@@]2(CCCN(C(=O)c3ccco3)C2)C1 | > 20
N#Cc1ccc(CN2CC3(CCN(C(=O)c4ccncc4)CC3)C2)cc1 | > 20
c1ccc2c(NC3CC3)nc(-c3ccoc3)nc2c1 | > 20
Cc1cnc(CNc2ccnc(-c3ccoc3)n2)cn1 | > 20
CN(C)c1ccc(-c2nc(NCCN3CCOCC3)c3ccccc3n2)cc1 | > 20
COc1ccc(C(=O)N2CCC3(CC2)CN(Cc2ccc(C#N)cc2)C3)cc1 | > 20
COc1ccccc1CN1CCCC2(CCN(C(=O)c3cccc(F)c3)CC2)C1 | > 20
COc1ccc(NC(=O)N2CC3(CCN(C(=O)c4cccc(F)c4)CC3)C2)cc1 | > 20
c1nc(NC2CC2)c2cc(-c3ccoc3)ccc2n1 | > 20
O=C(c1csnn1)N1CCC2(CCCN(C(c3ccccc3)c3ccccc3)C2)CC1 | > 20
Cc1noc(C)c1C(=O)N1CCC2(CCCN(C(=O)Nc3cccc(F)c3)C2)CC1 | > 20
COc1ccccc1CNc1ncnc2ccc(-c3ccc(C(=O)N(C)C)cc3)cc12 | > 20

— PubChem BioAssay (NCATS)
